In PubChem BioAssay AID1851 (National Center for Advancing Translational Sciences (NCATS), 2009):
Values joined by “and” are separate entries in the source; they are usually repeats but may differ in a detail not shown here. Equal entries are not always repeated. In all, about 16,000 compounds went through this assay and about 5,800 (36%) were called active. Roughly 23% stayed inconclusive and do not appear here. The call rests on the fitted dose curve; in most records, active means well fitted curve in the direction sought with a large enough effect; inconclusive means small, poorly fitted or top-dose-only effect, or effect the other way; inactive means no such curve, though single readings can be large or run the other way. This is one part of the list. Some compounds were tested as several samples or in several runs, with calls that do not always agree.

What follows are molecules tested against Cytochrome P450 2C19 (Homo sapiens) (UniProt P33261) (assay: Cytochrome panel assay with activity outcomes). Settings: recombinant CYP, pro-luciferin dealkylation, luminescence, p450-cyp2c19; series mostly up to 57.1 µM; activity, negative = inhibition: at the top concentration.
Sequence of Cytochrome P450 2C19 (Homo sapiens) (P33261 whole entry, looked up): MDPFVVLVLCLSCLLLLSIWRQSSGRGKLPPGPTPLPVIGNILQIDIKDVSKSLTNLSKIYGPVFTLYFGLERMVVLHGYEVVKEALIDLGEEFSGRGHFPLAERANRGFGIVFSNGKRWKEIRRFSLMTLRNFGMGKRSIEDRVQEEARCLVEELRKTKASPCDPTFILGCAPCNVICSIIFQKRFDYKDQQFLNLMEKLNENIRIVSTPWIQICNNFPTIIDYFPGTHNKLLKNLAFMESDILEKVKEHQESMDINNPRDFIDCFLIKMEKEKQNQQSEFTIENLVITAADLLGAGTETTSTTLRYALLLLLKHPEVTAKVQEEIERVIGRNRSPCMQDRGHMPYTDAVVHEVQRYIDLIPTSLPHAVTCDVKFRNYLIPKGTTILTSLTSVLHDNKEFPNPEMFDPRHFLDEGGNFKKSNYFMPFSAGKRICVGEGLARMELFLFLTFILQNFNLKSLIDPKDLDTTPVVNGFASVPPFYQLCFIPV
On the % scale 0 is the no-effect control and ±100 the full control effect.

activity, negative = inhibition, inactive:
O=C(/C=C/c1cccc([N+](=O)[O-])c1)NCCN1CCOCC1 -22.3%, Clc1ccccc1-c1nc(NC2CCNCC2)c2ccccc2n1 4.11%, Cc1cc(C)nc(SCCc2cccc[n+]2C)n1 66.4% [at 11.4 µM], CO[C@H]1COC(=O)[C@H](C)NC(=O)C/C=C\[C@@H](C)[C@@H](NS(=O)(=O)c2ccc(C)cc2)COC(=O)C/C=C\[C@@H]1C 24.1% [at 11.4 µM], COc1ccc(NC(=O)c2ccc(-c3ccc(-c4noc(C)n4)cc3C)cc2)cc1OCCN(C)C -37%, CC(=O)N[C@H](Cc1ccc(O)cc1)C(=O)O -9.65% [at 11.4 µM], Cc1ccsc1/C=C1/SC(=O)N(CC(=O)N2CCOCC2)C1=O -27.3%, O=C(O)CCc1ccc(-c2ccccc2)[nH]1 -7.89% [at 11.4 µM], O=C(O)c1ccccc1/C=N\N=C1c2ccccc2-c2ccccc21 2.09% [at 11.4 µM], O=C(O)/C=C\c1cnc[nH]1 -4.94%, CCCS(=O)(=O)N1CCCC(C(=O)NCCCOCC)C1 (stereo not drawn) 19.2%, COCCNc1ncnc2ccc(-c3ccc(C(=O)N(C)C)cc3)cc12 6.62%, C[N+]1(CCC(=O)c2ccco2)CC2CCC(CC2)C1 (stereo not drawn) -31.3% [at 11.4 µM], COc1cccc(Cn2c(=O)c(-c3cccc(C#N)c3)nc3cnc(N4CCN(C)CC4)nc32)c1 20.9%, CCNc1ncc2nc(-c3ccc(Cl)cc3)c(=O)n(C[C@H]3CCCO3)c2n1 9.08%, C[C@@H]1C[C@H](OC(=O)[C@@H](O)c2ccccc2)CC(C)(C)N1C 37.5% [at 25.6 µM], CC(C)c1nc2oc3ccccc3c(=O)c2c(=O)n1-c1ccccc1 4.63%, O=C(O)c1c[nH]c2cc(OCc3ccccc3)ccc2c1=O 0.142% [at 11.4 µM], Cc1c(NC(=O)Nc2c(Cl)cccc2Cl)c(=O)n(-c2ccccc2)n1C 10.7% [at 11.4 µM], CSc1nc(C)cc(SC(C(C)=O)C(=O)Nc2ccccc2)n1 (stereo not drawn) -50.3%, NC(=O)C1=CN([C@@H]2O[C@@H](COP(=O)(O)OP(=O)(O)OC[C@@H]3O[C@H](n4cnc5c(N)ncnc54)[C@@H](OP(=O)(O)O)[C@@H]3O)[C@H](O)[C@@H]2O)C=CC1 3.48%, Cc1sc(NC(=O)/C=C/c2ccc(C(C)C)cc2)c(C#N)c1C -24.8%, CCN1C(=O)[C@H]2[C@H]3[C@H](O)[C@H](O)C/C(=N/NC(=O)OCc4ccccc4)[C@H]3CC[C@@H]2C1=O -7.17% [at 11.4 µM], CS(=O)(=O)N1CCC[C@@]2(CCN(c3ncccn3)C2)C1 0.968%, CCCCCCCCCCCCCCC/C=C\[C@H](O)[C@@H](NC(=O)CCCCCCCCCCCCC)OC (tested in a mixture with another compound) -16.6%, CCCCn1c(SCC(N)=O)nc2ccc(N3CCOCC3)cc2c1=O -12.8%, Cc1cccc(OCCn2c(S(=O)(=O)O)nc3ccccc32)c1 -37.5%, O=C(NCCCN1CCOCC1)c1cc2c(s1)CSC2 -22.2%, CC(C)C(=O)C(C)(C)CCc1ccccn1 -41.1% [at 11.4 µM], c1ccc2oc(C3=NCCN3)cc2c1 -37.9%, Cn1c(=O)c(-c2cccs2)nc2cnc(Oc3ccccc3)nc21 -28.2%, COC(=O)C/C=C\[C@H](C)[C@H](CO)NS(=O)(=O)c1ccc(C)cc1 44.8% [at 11.4 µM], CC(C)Oc1cccc(-n2c(CCc3c[nH]c4ccc(Br)cc34)nc3ccccc3c2=O)c1 9.45%, COc1cc(C(=O)NC(=S)Nc2ccc3oc(=O)ccc3c2)cc(OC)c1OC -15%, COC(=O)[C@@H]1CC[C@H](C)[C@@H](c2ccc(C)cc2)N1C(=O)c1ccc(/C=N\O[C@@H](C)CN2CCCCc3nc(C)c(C)cc32)cc1 -15.5% [at 11.4 µM], CCc1cc2c(nc1CC)CCN(CC/C(C)=N/OC[C@@H](C)[C@H](OCc1ccccc1)C(C)C)C2 -15.6% [at 11.4 µM], COC(=O)[C@H]1C[C@@H]1[C@H](NC(=O)c1cccnc1)c1ccccc1 -11.7%, O=C1C[C@@H](O)[C@@H](O)[C@H]2[C@@H]3C(=O)N(C4CCCCC4)C(=O)[C@@H]3CC[C@H]12 13.8% [at 11.4 µM] and 12.1% [at 11.4 µM] and 0.0924% [at 11.4 µM], CC(C)(CO)[C@H](O)C(=O)NCCCO -17.6% [at 25.6 µM], OC[C@@H](O)[C@@H](O)[C@@H](O)[C@@H](O)c1nc2ccc(Cl)cc2[nH]1 -0.441% [at 11.4 µM], S=C(S)NCCN1CCNCC1 -11.3% [at 11.4 µM], O=C(CN1C(=O)C2C3C=CC(C3)C2C1=O)Nc1ccc2c(c1)OCCO2 (stereo not drawn) -37.3%, CC(=O)NCCNc1ncnc2ccc(-c3ccoc3)cc12 2.38%, O=C1[C@H]2[C@H]3[C@H](O)[C@H](O)C/C(=N/OC[C@@H](O)COCc4ccco4)[C@H]3CC[C@@H]2C(=O)N1C1CCCCC1 -5.34% [at 11.4 µM], CCOc1ccccc1CNCCN1CCOCC1 6.81%, N#Cc1c[nH]n2c(=O)c3c(nc12)CCCC3 -4.58%

AC50, inactive and 10 µM (active):
C[C@]12CC3CC(N)(C1)C[C@@](C)(C3)C2

AC50, inactive:
CC1(C)CC(NC(=O)c2ccc3c(c2)OCO3)CC(C)(C)N1, CN(C)Cc1ccccc1-c1ccc2ncnc(N(C)C)c2c1

AC50, active:
COc1cc2c(C(=O)N3CCN(C)CC3)c(C)n(-c3ccccc3)c2cc1Br 28.2 µM, CC(C)c1ccc(CN(C(=O)C2COc3ccccc3O2)C2CCS(=O)(=O)C2)cc1 (stereo not drawn) 10 µM, Cc1cc2nc(CCN(C(=S)NCC(C)C)C3CCCC3)[nH]c2cc1C 2.24 µM, Cc1ccc(C2NC(c3ccc(C)cc3)C(C)C(=NO)C2C)cc1 (stereo not drawn) 0.562 µM, CCNC(=S)NNC(=O)c1cc(C2CC2)nc2ccccc12 28.2 µM, O=C1c2ccccc2C(=O)N1CC(=O)N1c2ccccc2CCc2ccccc21 1.41 µM, COCCCNC(=O)CN(c1ccc(OC)cc1)S(=O)(=O)c1ccc(NC(C)=O)cc1 15.8 µM, Cn1c(=O)c2c(ncn2CC(COCc2ccccc2Cl)OCc2ccccc2Cl)n(C)c1=O (stereo not drawn) 8.91 µM, Nc1nc(Br)c2c(F)cccc2c1-c1ccc(Cl)cc1 1.26 µM, Cc1nc(NS(=O)(=O)c2ccccc2C)c2c3c(sc2n1)CCC3 8.91 µM, CN1CCN(C2=Cc3ccccc3Oc3ccc(Cl)cc32)CC1 3.98 µM, CC(=O)c1c(C)[nH]c(C(=O)COc2ccc(C#N)cc2)c1C 8.91 µM, C/C(=N\NC(=O)c1[nH]c2c([N+](=O)[O-])cc(C)cc2c1-c1ccccc1)c1cccnc1 4.47 µM, CCCC/C=C/C(NC(=O)c1ccco1)c1ccccc1 (stereo not drawn) 15.8 µM, CCOC(=O)C1CCCN(C(=O)CCCOc2cc(=O)n(C)c3ccccc23)C1 (stereo not drawn) 6.31 µM, COc1ccc(NC(=O)N2CCC3(CC2)CCN(C(=O)c2cnccn2)CC3)cc1 25.1 µM, COc1ccccc1CNc1ccnc(-c2ccc(N(C)C)cc2)n1 10 µM, CCSC1=C(C#N)C2(CCCCC2)C(C#N)=C(N)N1 5.01 µM, CCn1c(=N)c(S(=O)(=O)c2ccc(F)cc2)cc2c(=O)n3ccccc3nc21 8.91 µM, CCOc1ccc(NC(=S)N(Cc2ccc(N(C)C)cc2)Cc2ccco2)cc1 1.58 µM, Cc1ccccc1-c1cc(Nc2ccc(F)cc2)ncn1 0.631 µM, COc1ccc(OCCNS(=O)(=O)c2ccc3oc4ccccc4c3c2)cc1 2.24 µM, COc1ccc2[nH]cc(CCNc3ncncc3-c3ccccc3OC)c2c1 0.0794 µM, Clc1ccc(CSc2nccn2Cc2ccccc2)cc1 0.224 µM, COc1ccc(C(=O)O/N=C/c2ccc(S(=O)c3ccc(Cl)cc3)nc2)cc1 (stereo not drawn) 14.1 µM, N#CC(c1ccccc1F)(c1ncc(C(F)(F)F)cc1Cl)N1CCOCC1 (stereo not drawn) 11.2 µM, O=C(OC1CCN(c2ncc(C(F)(F)F)cc2Cl)CC1)c1ccccc1 11.2 µM, O=C(CCCC(=O)OCC(=O)c1ccc(Cl)cc1Cl)Nc1cc(C(F)(F)F)ccc1Cl 8.91 µM, Cc1cccc(NC(=O)N(Cc2nc3ccccc3c(=O)[nH]2)C2CCCC2)c1 15.8 µM, O=C(O)c1ccccc1N[C@H](c1ccccc1)c1ccc2cccnc2c1O 3.98 µM, Cc1ccc(CN2CC34C=CC(O3)C(C(=O)NCc3ccco3)C4C2=O)cc1 (stereo not drawn) 14.1 µM, CCCN(CCC)C[C@@H]1CCCCN1CCNC(=O)N1c2ccccc2C(=O)Nc2cccnc21 7.94 µM, Cc1ccc2nc(SCc3nnc(-c4ccccc4[N+](=O)[O-])o3)c(C#N)cc2c1 0.794 µM, COC(=O)C(CCSC)NC(=O)c1cccc([N+](=O)[O-])c1 (stereo not drawn) 14.1 µM, FC(F)(F)c1ccccc1-c1nc(NCc2cccnc2)c2ccccc2n1 3.98 µM, CCOC(=O)COc1c(C=O)cc(Br)cc1OC 6.31 µM, O=C(c1cccc(F)c1)N1CCC2(CC1)CN(c1ccncc1)C2 3.16 µM, CN(C)c1ccc(-c2nc(NCCc3cnc[nH]3)c3ccccc3n2)cc1 1.58 µM, O=C(CN(C(=O)CSc1nc2ccccc2o1)c1cccc(F)c1)NC1CCCCC1 1 µM, COc1cccc(NS(=O)(=O)c2ccc3[nH]cc(C(=O)NCCN4CCOCC4)c(=O)c3c2)c1 22.4 µM, O=C1c2ccccc2C(=O)c2c1ccc(C(=O)O)c2-c1ccc2ccccc2c1 2.51 µM, Cc1nc2c(c(-c3ccccc3)c1C#N)C(=O)c1ccccc1-2 1 µM, Cc1c(Cl)cnc(NC(=O)COC(=O)CCS(=O)(=O)c2ccccc2)c1Cl 20 µM, CC1CCN(CCOc2cc(Cl)ccc2Cl)CC1 7.08 µM
